# Measurements as given in article PMC13494018.
# Unmarked numbers belong to inactive results. How the calls were made is not given here.
# Molecular target: PDL1, Q9NZQ7
# Sequence (Q9NZQ7 whole entry): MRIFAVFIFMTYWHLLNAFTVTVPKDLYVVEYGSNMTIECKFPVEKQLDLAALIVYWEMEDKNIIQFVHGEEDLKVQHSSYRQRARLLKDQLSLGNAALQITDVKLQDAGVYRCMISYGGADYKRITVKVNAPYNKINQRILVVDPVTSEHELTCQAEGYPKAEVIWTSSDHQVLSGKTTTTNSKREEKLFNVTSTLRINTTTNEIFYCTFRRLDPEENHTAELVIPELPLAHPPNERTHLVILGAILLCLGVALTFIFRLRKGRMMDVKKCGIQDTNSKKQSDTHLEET
row,Binder,binding in a display sort
1,d8r1_design_ppi_423_dldesign_0_cycle0_af2pred (protein) SEFDKNMELLKEAGAAISELTARARAEADAAAAEGPDAVRAVAAERIEEARRITEELGEKSSLKESFRGMAERTARTIEAYAAAVIA,not found
2,d8r1_design_ppi_655_dldesign_0_cycle1_af2pred (protein) DDNKAAANAAKTGGNSSNERAKKLLAAGIASGDKALIAQAATLFANAATLYAFANAKTGPEYQANVDAAKANQAAANAALA,not found
3,d8r1_design_ppi_699_dldesign_0_cycle0_af2pred (protein) AAVAAAAAAGKAAIEKIEKAAKEAEKINKESGKALKSLAEQAKKLLAEGIANPATRDAKLAGVNNIAAGAETLAKALKEEKA,not found
4,d8r1_design_ppi_1220_dldesign_0_cycle1_af2pred (protein) AEERAEELAKEAFKLLSEAAKAAATATTEEQVKKGEELAEKAKKLAEELLKEDPSKKGLSEGIKRAAEKVKKAAEEKKKEL,not found
5,d8r1_design_ppi_1325_dldesign_0_cycle0_af2pred (protein) SSGKEKAAEYRAKADALAAQESPETQAQLRALAERVLKAAEEGVEALAKAAAEAAAFGAATSPTAQAAAREAIAAGVAL,not found
6,d8r1_design_ppi_302_dldesign_0_cycle1_af2pred (protein) DEEEGKKSALKAAETARRLAEEAAKQAKEKAADPALAKKYVAKAKAYAKAAEDIAKGFPDNAEIKAAAKEAKKAAQQAKEALKA,not found
7,d8r1_design_ppi_306_dldesign_0_cycle0_af2pred (protein) DAARRAKAEALLKQAKEDFKKFAEQAKKEGPSVLKALKNINESVAEHLKKLDPELGEELKKYGEELIKKAEE,not found
8,d8r1_design_ppi_988_dldesign_0_cycle1_af2pred (protein) SEAAMAAAIAAAHAAAQAVVAADPAAAPFARALMSYAMLAVSDPAAGLAGLAAVAEAAAAAGAAAMAAVAAATRAALAAAHA,not found
9,d8r1_design_ppi_371_dldesign_0_cycle0_af2pred (protein) SAEKAALLAQGKAYFATAKAAAAAAIKLKEAGGSEKTVQALIEQAKAAGEKATALFEAYDPELGKKVKEEVDALLAAAKA,not found
10,d8r1_design_ppi_955_dldesign_0_cycle0_af2pred (protein) LYAELAARVRAIMAAAGMSPREADTVAAFALAAAADPELEEAMREKMRKAAGPEFEPAVEEAIALAREAAAAL,not found
11,d8r1_design_ppi_863_dldesign_0_cycle0_af2pred (protein) SRAERLIEEAERLAKEAKEAAKRVADSPVAPRAKALADATEAFAKGLKAAAAAGGSMEDQEALLRAARNTAEAAKILAEEAEAARAA,not found
12,d8r1_design_ppi_41_dldesign_0_cycle1_af2pred (protein) RGEEILKKAKEAATRALQLASKDPSLLPLALKALALASEAGYAIAHEGVEKGEELAEKAEKLTEEIEKLAE,not found
13,d8r1_design_ppi_991_dldesign_0_cycle0_af2pred (protein) AAAALTAAVAASIKGLAELARKAIDDKSVVKAAANAAKSAAALDKALGKEMSKKLEEAAKKSPEEAVKTIEEVAAKVAAAAAA,not found
14,d8r1_design_ppi_429_dldesign_0_cycle0_af2pred (protein) AAAARAAAAAEGAIAAAKLAGESGNLEALKAFVEAAHAAAAKADPATAAALKAKADATLEAAKKAFKEKEEA,not found
15,d8r1_design_ppi_149_dldesign_0_cycle0_af2pred (protein) DEAAEIFAKALDEMDKKVKEAKEEVKKALEEGEKKDPEEAKKKAKEIIEKAIKELKEIAEKAAKKVPKLGPAAKATAEATAKVLK,not found
16,d8r1_design_ppi_1316_dldesign_0_cycle1_af2pred (protein) SAVAKAAAAAAAAAKKALASHPAIGAAVARSIELGKLEEAAAFATAAAKALIGEEAGEALGKELDKLVAAAKAAA,not found
17,d8r1_design_ppi_1206_dldesign_0_cycle1_af2pred (protein) SPAAQWAALDADLKQARELAKKAKEVGNEEEAKKVEAALKKAEAAAAAARADPSLYHEARRAVGEAQVEALKVISKG,not found
18,d8r1_design_ppi_569_dldesign_0_cycle0_af2pred (protein) EPSPRVQALLHVGRAAATLIAASGTEAGRAAAAELARLAFEAAASSPEEGQKLLEEALARADEVAAGLPADAAAAVRAHLEAALAAMK,not found
19,d8r1_design_ppi_414_dldesign_0_cycle0_af2pred (protein) MEEELKKIKELGKKAAKLAEEEGEEGFKKAIAELEKAAAEAAKGEKAKELQKLVGQGIIDVGKAAYKKEEKKEEELAK,not found

row,Binder,binding in a display sort
1,d8r1_design_ppi_480_dldesign_0_cycle1_af2pred (protein) SAAAATEAKAKAWAAEIIAAAKADPAAAAALATEVVATASEEEIRTLLNILAQQAFKSPDGLTALTAVSAAVAARYA,not found
2,d8r1_design_ppi_1444_dldesign_0_cycle0_af2pred (protein) MEELLARIEEALKRAKEVLKEAKKYSPGAEAIAKAALEAAERALALARAGPERAAEAERELRAAENAIAAAEKLLEA,not found
3,d8r1_design_ppi_660_dldesign_0_cycle1_af2pred (protein) EQAELEALAAAAKAAAAQAYALALASRAQAPAAYAALQQAFALAAQLPEEVAAELKAAAAQALADGLLAREKAE,not found
4,d8r1_design_ppi_80_dldesign_0_cycle1_af2pred (protein) ETPEEKANALFRAFNNVATYAAAKVPALAAAAAAAIAASADPAKLGAAAAAFAAAAAATPAAAALGTSAQAIADKAVATAK,not found
5,d8r1_design_ppi_860_dldesign_0_cycle1_af2pred (protein) DEAYELAAKALAEAAKLRAAADAALAAAGAAGAVEAAALFTAAVKVLEETAKKLKELGSSLGDFTAAAAEREAARAAARIAAALA,not found
6,d8r1_design_ppi_1413_dldesign_0_cycle1_af2pred (protein) GSLLEELAKKEEELKDEEKMLKAHENALEIGIKKAEEDPAKGAKILENLAKNAEAAAKKASPEIAKKFKELAERAKKAAKEAKKKAA,not found
7,d8r1_design_ppi_480_dldesign_0_cycle0_af2pred (protein) SEEEERRRRAEEAADEIVAAAKADPAAAAALAAEFVATSSEEERRLLANILAQKAFEDDAGLTALRAFSLALAEAVA,not found
8,d8r1_design_ppi_179_dldesign_0_cycle0_af2pred (protein) STAARNAAAGIAAAAKENPKSGAKLGKGAIDVLAKKDKKEAAEAAKLAAEQAKAAGKEEVAKEMEELAKKVEAEI,not found
9,d8r1_design_ppi_290_dldesign_0_cycle0_af2pred (protein) SREEAERLKEEIERLAREGIAGDAETAARAMREIHELAIRSTELDPEDAAEVNQKAAEAMLRVGDAREAMLAA,not found
10,d8r1_design_ppi_312_dldesign_0_cycle1_af2pred (protein) ALEEALRATAALVGTASQILAKEDPALAKEVAARILATAVKDPAEAAKLLKEVAKEAKERGWPAAEYYAAAAEALKAAAEA,not found
11,d8r1_design_ppi_460_dldesign_0_cycle1_af2pred (protein) DETGERKATALAAISATVAAAKAAIDANAADPAAAQAALDAAKKALAAIAAKSGLPSVKGVAETAAKKLAAYATAVAAAAA,not found
12,d8r1_design_ppi_259_dldesign_0_cycle1_af2pred (protein) AAAAARLATALANAIAGTNTIKKASTAKSASQFLAASTDRLATLYAADPALVAKLRAAAAAAKAGVDAGLAAAKEALAAATAAG,not found
13,d8r1_design_ppi_1459_dldesign_0_cycle1_af2pred (protein) EKAEKLRKLAKKLKELGKKIAEGDEEEAKKAAKEAAKAAREAGKISPQGKTLEYLGKKTEEAAKAGDKKTAASLADAAAALMEALAD,not found
14,d8r1_design_ppi_1486_dldesign_0_cycle0_af2pred (protein) SEELEKAKEEARKARERLLRLAEEAAAVDPAVAAAGRNAAAGAEKLISTGSLGSARAGKAIAEAAARRAEAVLAAAAAA,not found
15,d8r1_design_ppi_1429_dldesign_0_cycle0_af2pred (protein) SSLESEERLRRMAEGIAERTLRVVERLAKEDLETARRAAENTRGLLAKLGPVAAKIGEETWERAEAILAAIA,not found
16,d8r1_design_ppi_1034_dldesign_0_cycle1_af2pred (protein) DQAFTDAAAAAKALAAIPKYKALGDSLAARVAALAAAAAAARAAGAADPATAAEDAAAAAALAAAAKNIGDFAKAMLKAIEEDE,binds (active)
17,d8r1_design_ppi_178_dldesign_0_cycle1_af2pred (protein) ATEAVAQAIVLAAKRAAALPNAATAVANLAALVALLIEDPRVAEGAVEGAKEAAKALEAAGRTEEAKALLSAAEAAVAETAAKRA,not found
18,d8r1_design_ppi_723_dldesign_0_cycle0_af2pred (protein) GGKSIAEIARIHGARTAAAVLAETGDAAAAAKIKAVAEKAAKEIEKASDNYDKMAEIFRKMVEEIEKITAAAKAAAA,not found
19,d8r1_design_ppi_1358_dldesign_0_cycle1_af2pred (protein) AAAESAALAAALAALRKTEVGPFARQYIIYRLLAQVAEAKGDEETAKRAKAKAEELAKAYPEAAAAADAALALAQAALAA,binds (active)
